Mtb FBA inh: inhibits M. tuberculosis FBA enzyme | inhibition, % at 1 µM | AID 588726 | 360,000 compounds, 2.3% hits | purified M. tuberculosis FBA, fluorescence read-out;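 note: 0% = vehicle and 100% = reference inhibitor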
UGM FP inh: inhibitors of M. tuberculosis UDP-galactopyranose mutase; P9WIQ1; purified UGM, fluorescence polarization probe displacement; inhibition, % at 10 µM; 320,000 compounds, 0.06% hits; AID 504406; in the data active = inhibition above about 10%, passing the limit was not always enough
Target sequence (P9WIQ1 whole entry, looked up): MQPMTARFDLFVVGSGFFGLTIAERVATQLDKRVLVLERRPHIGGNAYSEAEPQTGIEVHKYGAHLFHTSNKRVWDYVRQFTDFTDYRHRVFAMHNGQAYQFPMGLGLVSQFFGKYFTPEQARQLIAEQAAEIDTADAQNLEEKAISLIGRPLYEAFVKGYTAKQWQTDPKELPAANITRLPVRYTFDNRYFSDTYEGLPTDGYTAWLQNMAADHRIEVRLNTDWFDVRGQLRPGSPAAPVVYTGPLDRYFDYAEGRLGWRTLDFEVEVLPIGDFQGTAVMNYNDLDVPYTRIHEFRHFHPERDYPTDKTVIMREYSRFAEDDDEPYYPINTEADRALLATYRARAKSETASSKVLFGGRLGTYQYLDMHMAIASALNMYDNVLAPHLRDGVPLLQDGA
Mtb bLac sens: beta-lactam sensitization of Mtb H37Rv. M. tuberculosis H37Rv growth with meropenem, percent inhibition. inhibition, % at 25 µM. 330,000 compounds, 0.27% hits. AID 434955; call rule not given here;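 note: growth measured after seven days incubation then overnight dye step; 0% = bacteria only wells and 100% = bacteria with antibiotic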
Rv3671c inh: inhibitors of M. tuberculosis serine protease Rv3671c | inhibition, % at 5.96 µM | P9WHR9 | 320,000 compounds, 0.048% hits | AID 2606; in the data active = inhibition above about 38%;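 note: extracellular domain of Rv3671c used as enzyme; 0% = enzyme with DMSO and 100% = no enzyme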
GDH-TPI counter-1: GDH-TPI coupled enzyme inhibition counter-screen; 360,000 compounds, 1.2% hits; inhibition, % at 4.8 µM; GDH-TPI coupled enzyme counterscreen, NADH absorbance; AID 588335; in the data active = inhibition above about 30%;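 note: 0% = DMSO wells and 100% = wells lacking the enzyme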
Mtb FBA confirm: confirmation of M. tuberculosis fructose-bisphosphate aldolase inhibitors | shares compounds with Mtb FBA inh | purified M. tuberculosis FBA, fluorescence read-out | AID 651616 | inhibition, % at 1 µM | 5,600 compounds, 78% hits;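 note: 0% = vehicle wells and 100% = reference inhibitor wells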
GDH-TPI counter-2: GDH-TPI inhibition counter-screen for FBA inhibitors. 5,600 compounds, 81% hits. inhibition, % at 1 µM. GDH-TPI coupled enzyme counterscreen, fluorescence. AID 652141. shares compounds with Mtb FBA inh; in the data active = inhibition above about 10%
* marks the source's active call; other numbers are inactive results; ? = inconclusive; nt = no result shown; + = active, no number. This is a sample that favours compounds with a hit; in the whole collection about 3.5% have one here. Cut-off read from the data, not from the text of the source, unless noted: active = inhibition above about 27%; inactive = the rest.

SMILES	Mtb FBA inh	UGM FP inh	Mtb bLac sens	Rv3671c inh	GDH-TPI counter-1	Mtb FBA confirm	GDH-TPI counter-2
Cc1ccc(OCC(=O)Oc2ccc(C(C)C)cc2)cc1	30*	-2	-12	-2	-13	183*	130*
O=C(O)c1ccc2c(=O)n3c(nc2c1)/C(=C/c1ccc(C(F)(F)F)cc1)CC3	28*	2	2	3	28	46*	34*
Cc1cc(C(=O)N/N=C/c2sccc2C)no1	2	1	-3	-1	16	nt	nt
CC(=O)c1ccc(N2CCN(C(=O)c3cc(S(=O)(=O)N4CCOCC4)ccc3C)CC2)cc1	7	1	-4	-1	27	nt	nt
Cc1cc(NCCCn2ccnc2)n2nc(-c3ccc(Cl)cc3)cc2n1	8	4	55	-8	1	nt	nt
Cc1nc(N2CCN(C(=O)c3ccco3)CC2)c(C#N)c2c1CCCC2	38*	-1	14	1	11	98*	83*
CS/C(N)=N/S(=O)(=O)c1ccc(NC(C)=O)cc1	3	-1	-1	0	7	nt	nt
COc1ccc(OCCSCc2nnc(NC(=O)Nc3ccc(Cl)cc3)s2)cc1	29*	3	2	-7	-1	10	-5
Cc1cc(S(N)(=O)=O)c(N)c(S(N)(=O)=O)c1	29*	6	-4	-11	8	+	+
COc1ccc(/C=N/Nc2ncnc3sc(C)c(C)c23)cc1	-3	1	94	4	25	nt	nt
Cc1cccc(C)c1NC(=O)CN1CCc2ccccc2C1	-1	3	-4	1	-6	nt	nt
CCCCN(C)C(=O)Cn1cnc2sc(C)c(S(=O)(=O)N3CCN(c4ccccc4OC)CC3)c2c1=O	2	0	2	-1	-6	nt	nt
Cc1ccc(C)c(NC(=S)N2CCC(NC(=O)c3ccco3)CC2)c1	0	-2	0	3	4	nt	nt
CC1CCCC(C)N1C(=O)COC(=O)c1ccc(F)c(S(=O)(=O)N2CCOCC2)c1 (stereo not given)	0	-1	-12	-8	-8	nt	nt
Cc1cc(=O)n2[nH]c(C)c(-c3ccccc3)c2n1	15	0	-7	6	3	nt	nt
Cc1ccc(-c2nnc(-c3ccc4c(c3)OCO4)o2)cc1	27*	-2	6	5	11	75*	55*
O=C(c1ccco1)c1cc2c(ccc3ccccc32)oc1=O	4	-1	86	10	14	nt	nt
COc1ccc2cc3cc(C(=O)Nc4ccccc4N4CCN(C)CC4)oc3nc2c1	1	3	98	-2	22	nt	nt
Cc1c(N2C(=O)CS/C2=N\N=C\c2ccc(Cl)cc2)c(=O)n(-c2ccccc2)n1C	1	1	?	5	10	nt	nt
O=C(Nc1ccc(Cl)cc1)Nc1nnc(-c2ccncc2)s1	3	0	-5	-5	7	nt	nt
COc1cc(C)nc(NC(=O)NC(=O)c2ccc(C(F)(F)F)cc2)n1	0	2	2	-2	0	nt	nt
CCCc1cc(=O)oc2cc(C)cc(O)c12	1	1	-2	0	5	nt	nt
Cn1ccc2c(-c3ccc(CO)cc3)cc3c(c21)C1CCC3C1 (stereo not given)	81*	nt	nt	nt	nt	+	+
Cc1ccc(C)c(Oc2coc3cc(O)ccc3c2=O)c1	38*	1	-7	-5	20	128*	104*
O=C1NC2=C(C(=O)c3ccccc32)C(c2ccccc2)N1 (stereo not given)	0	-1	1	-9	2	nt	nt
COc1ccc(-c2ccc(/C=N/NC(=O)Cc3nnc(N)s3)o2)cc1Cl	29*	1	-7	7	38*	54*	30*
O=c1[nH]c2c(=O)[nH]cnc2nc1-c1ccccc1	74*	-1	-6	4	3	56*	42*
O=C(COc1ccc([N+](=O)[O-])cc1)Nc1nc(-c2ccccn2)cs1	28*	0	91	-24	10	+	+

From PubChem
